{"source": "paper PMC7862700", "about": "“An all-to-all approach to the identification of sequence-specific readers for epigenetic DNA modifications on cytosine”", "test_in_all_cases": "DAPPL (digital affinity profiling via proximity ligation, sequencing); 10 mM Tris-HCl pH 7.5, 50 mM NaCl, 1 mM DTT, 4% glycerol, room temperature, 30 min; GST-TFs on glutathione beads, 16-mer random dsDNA library, 0.1% formaldehyde crosslink after washing; high values mean tight binding", "details_in_all_cases": "protein: recombinant; tags: N-terminal GST; dsDNA, one strand shown", "key": {"ERG": {"biological_target": "T1, ERG (Homo sapiens, UniProt P11308 1-479)", "T1 sequence": "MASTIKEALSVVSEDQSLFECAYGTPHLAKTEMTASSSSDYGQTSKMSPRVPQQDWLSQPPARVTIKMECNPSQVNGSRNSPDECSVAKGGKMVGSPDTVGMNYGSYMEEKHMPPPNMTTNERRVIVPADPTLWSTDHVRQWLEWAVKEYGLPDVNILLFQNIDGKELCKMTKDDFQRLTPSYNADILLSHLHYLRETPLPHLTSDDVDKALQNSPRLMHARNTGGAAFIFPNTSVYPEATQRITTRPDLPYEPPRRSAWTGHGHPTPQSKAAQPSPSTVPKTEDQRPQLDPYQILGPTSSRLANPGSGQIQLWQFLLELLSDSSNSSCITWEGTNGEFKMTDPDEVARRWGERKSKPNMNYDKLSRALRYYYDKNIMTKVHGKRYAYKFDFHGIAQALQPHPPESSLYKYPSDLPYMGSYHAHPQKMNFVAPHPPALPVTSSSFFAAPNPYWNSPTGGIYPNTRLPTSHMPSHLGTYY", "method_in_brief": "(§1)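 Beads coated with glutathione captured GST-fused human transcription factors that had been expressed in yeast, and the factors were then given DNA barcodes and pooled with a tag-only sample. The pools were incubated with 200 nmole of a random double-stranded 16-mer DNA library in Tris/NaCl/DTT/glycerol buffer for 30 min at room temperature, washed, crosslinked with 0.1% formaldehyde and proximity-ligated with BsaI/T4 ligase at 37 °C for 1 h. PCR amplification and Illumina NextSeq500 sequencing came last. Binding signal is each hexamer's read frequency for a factor divided by its frequency for the tag-only sample.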"}, "SPIB": {"biological_target": "SPIB (Homo sapiens, UniProt Q01892 1-262)", "sequence (Q01892 whole entry)": "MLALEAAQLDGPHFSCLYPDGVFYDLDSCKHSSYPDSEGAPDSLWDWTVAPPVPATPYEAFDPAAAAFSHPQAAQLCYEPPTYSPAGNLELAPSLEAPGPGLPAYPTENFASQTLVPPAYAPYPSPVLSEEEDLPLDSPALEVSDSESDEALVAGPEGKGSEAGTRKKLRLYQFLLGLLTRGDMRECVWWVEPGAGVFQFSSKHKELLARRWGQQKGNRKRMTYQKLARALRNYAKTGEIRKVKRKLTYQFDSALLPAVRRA", "method_in_brief": "as §1"}, "ELK3": {"biological_target": "T2, ELK3 (Homo sapiens, UniProt P41970 1-407)", "T2 sequence": "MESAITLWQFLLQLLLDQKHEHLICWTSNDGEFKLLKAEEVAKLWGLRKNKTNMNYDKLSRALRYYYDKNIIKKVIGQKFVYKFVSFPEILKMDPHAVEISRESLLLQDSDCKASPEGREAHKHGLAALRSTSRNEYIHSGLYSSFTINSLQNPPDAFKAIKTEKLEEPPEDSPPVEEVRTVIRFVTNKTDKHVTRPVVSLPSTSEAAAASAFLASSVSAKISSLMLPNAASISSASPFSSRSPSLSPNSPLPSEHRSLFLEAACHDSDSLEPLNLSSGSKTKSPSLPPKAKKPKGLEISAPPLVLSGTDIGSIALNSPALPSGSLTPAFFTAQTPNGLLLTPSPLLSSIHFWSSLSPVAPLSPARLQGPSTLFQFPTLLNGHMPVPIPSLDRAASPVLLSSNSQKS", "method_in_brief": "as §1"}, "SPIC": {"biological_target": "T3, SPIC (Homo sapiens, UniProt Q8N5J4 1-248)", "T3 sequence": "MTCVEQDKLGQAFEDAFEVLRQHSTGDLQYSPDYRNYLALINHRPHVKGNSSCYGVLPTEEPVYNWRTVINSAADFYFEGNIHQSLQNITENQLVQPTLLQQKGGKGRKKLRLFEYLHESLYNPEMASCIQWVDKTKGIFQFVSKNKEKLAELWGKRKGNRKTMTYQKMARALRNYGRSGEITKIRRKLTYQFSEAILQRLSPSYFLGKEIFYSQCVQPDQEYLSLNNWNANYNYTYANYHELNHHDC", "method_in_brief": "as §1"}, "ELF4": {"biological_target": "ELF4 (Homo sapiens, UniProt Q99607 1-663)", "sequence (Q99607 whole entry)": "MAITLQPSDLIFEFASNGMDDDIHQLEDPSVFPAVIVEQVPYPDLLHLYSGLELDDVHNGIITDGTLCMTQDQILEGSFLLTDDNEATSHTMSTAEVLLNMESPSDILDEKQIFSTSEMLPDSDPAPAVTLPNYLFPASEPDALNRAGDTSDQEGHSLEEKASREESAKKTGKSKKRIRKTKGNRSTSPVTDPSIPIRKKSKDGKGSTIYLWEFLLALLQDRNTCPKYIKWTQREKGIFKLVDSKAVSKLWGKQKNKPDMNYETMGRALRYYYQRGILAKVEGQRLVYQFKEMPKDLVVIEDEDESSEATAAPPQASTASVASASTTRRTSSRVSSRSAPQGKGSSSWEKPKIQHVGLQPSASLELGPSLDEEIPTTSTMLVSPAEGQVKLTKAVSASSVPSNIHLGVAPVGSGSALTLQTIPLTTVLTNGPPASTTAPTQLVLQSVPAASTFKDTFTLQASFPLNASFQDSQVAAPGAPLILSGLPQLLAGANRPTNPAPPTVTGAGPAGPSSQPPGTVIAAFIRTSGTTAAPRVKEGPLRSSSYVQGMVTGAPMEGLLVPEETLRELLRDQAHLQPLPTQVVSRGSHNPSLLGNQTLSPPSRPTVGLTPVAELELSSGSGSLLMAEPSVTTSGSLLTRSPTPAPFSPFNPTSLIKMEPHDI", "method_in_brief": "as §1"}, "ELK4": {"biological_target": "T4, ELK4 (Homo sapiens, UniProt P28324-2 1-405)", "T4 sequence": "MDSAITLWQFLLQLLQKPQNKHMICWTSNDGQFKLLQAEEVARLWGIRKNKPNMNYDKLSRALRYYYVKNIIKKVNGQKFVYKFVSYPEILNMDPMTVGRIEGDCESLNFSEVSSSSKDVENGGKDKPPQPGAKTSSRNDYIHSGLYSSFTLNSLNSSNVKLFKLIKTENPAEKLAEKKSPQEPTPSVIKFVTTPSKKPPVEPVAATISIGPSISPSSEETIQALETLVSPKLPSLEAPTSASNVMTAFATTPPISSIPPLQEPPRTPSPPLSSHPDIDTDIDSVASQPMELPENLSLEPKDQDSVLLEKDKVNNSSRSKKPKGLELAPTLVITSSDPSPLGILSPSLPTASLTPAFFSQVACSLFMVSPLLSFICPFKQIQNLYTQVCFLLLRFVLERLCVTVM", "method_in_brief": "as §1"}, "ELF3": {"biological_target": "T5, ELF3 (Homo sapiens, UniProt P78545 1-371)", "T5 sequence": "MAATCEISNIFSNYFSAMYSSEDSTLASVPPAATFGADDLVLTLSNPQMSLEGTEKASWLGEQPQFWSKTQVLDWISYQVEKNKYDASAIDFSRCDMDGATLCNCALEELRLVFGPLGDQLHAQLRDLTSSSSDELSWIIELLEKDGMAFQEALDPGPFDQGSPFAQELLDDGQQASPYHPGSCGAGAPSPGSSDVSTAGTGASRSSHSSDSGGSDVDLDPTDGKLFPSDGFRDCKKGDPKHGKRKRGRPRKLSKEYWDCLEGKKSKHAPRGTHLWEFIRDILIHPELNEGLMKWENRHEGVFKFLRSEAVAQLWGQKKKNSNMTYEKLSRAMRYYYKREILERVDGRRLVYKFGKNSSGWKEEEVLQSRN", "method_in_brief": "as §1"}, "ETV1": {"biological_target": "ETV1 (Homo sapiens, UniProt P50549 1-477)", "sequence (P50549 whole entry)": "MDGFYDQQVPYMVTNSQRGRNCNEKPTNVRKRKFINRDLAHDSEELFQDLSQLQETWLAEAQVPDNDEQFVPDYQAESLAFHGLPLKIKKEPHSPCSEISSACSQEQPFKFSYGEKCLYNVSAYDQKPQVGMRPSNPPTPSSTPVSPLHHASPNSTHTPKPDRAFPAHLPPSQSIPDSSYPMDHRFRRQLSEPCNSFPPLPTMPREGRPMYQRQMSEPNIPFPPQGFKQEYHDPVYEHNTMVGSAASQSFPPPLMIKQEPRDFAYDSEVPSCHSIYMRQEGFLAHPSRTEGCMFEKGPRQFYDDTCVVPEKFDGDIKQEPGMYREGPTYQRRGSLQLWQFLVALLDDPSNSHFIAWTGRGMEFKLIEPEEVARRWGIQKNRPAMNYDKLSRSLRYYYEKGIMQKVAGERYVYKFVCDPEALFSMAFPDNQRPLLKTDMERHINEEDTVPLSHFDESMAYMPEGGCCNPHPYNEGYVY", "method_in_brief": "as §1"}, "ERF": {"biological_target": "T6, ERF (Homo sapiens, UniProt P50548 1-548)", "T6 sequence": "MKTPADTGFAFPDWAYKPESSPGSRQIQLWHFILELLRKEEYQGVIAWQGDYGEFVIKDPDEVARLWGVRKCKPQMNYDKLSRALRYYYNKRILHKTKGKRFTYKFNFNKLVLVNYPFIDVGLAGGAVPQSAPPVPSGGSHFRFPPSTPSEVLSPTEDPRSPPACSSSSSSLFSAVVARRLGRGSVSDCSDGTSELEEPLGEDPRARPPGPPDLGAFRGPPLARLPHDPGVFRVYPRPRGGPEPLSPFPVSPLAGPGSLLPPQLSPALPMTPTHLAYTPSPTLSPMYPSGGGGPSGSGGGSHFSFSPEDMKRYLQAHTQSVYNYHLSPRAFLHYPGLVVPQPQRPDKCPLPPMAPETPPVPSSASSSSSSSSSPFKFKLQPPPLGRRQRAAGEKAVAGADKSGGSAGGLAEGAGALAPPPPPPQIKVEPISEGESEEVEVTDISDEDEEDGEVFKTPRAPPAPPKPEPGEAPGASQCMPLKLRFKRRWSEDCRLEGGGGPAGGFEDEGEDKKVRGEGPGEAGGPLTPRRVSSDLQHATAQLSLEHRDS", "method_in_brief": "as §1"}, "ETV3L": {"biological_target": "T7, ETV3L (Homo sapiens, UniProt Q6ZN32 1-361)", "T7 sequence": "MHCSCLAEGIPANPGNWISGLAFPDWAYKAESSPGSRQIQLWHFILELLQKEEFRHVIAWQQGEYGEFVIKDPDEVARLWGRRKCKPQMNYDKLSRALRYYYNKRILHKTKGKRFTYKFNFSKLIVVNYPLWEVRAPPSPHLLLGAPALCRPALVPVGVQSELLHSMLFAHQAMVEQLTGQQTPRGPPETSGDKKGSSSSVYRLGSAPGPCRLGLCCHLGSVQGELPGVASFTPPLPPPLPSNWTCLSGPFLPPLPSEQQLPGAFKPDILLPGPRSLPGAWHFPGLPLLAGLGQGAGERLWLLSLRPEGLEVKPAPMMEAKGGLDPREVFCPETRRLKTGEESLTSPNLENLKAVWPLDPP", "method_in_brief": "as §1"}, "SPDEF": {"biological_target": "T8, SPDEF (Homo sapiens, UniProt O95238 1-335)", "T8 sequence": "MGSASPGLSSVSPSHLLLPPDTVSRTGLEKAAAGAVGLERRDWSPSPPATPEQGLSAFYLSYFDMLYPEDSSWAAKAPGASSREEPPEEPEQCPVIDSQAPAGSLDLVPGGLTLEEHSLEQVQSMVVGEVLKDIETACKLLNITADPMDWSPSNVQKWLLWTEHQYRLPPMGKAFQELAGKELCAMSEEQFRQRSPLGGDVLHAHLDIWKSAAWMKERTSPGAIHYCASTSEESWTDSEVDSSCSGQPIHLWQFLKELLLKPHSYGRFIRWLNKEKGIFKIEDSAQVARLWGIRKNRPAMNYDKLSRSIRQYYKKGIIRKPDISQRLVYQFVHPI", "method_in_brief": "as §1"}, "ETV7": {"biological_target": "T9, ETV7 (Homo sapiens, UniProt Q9Y603 1-341)", "T9 sequence": "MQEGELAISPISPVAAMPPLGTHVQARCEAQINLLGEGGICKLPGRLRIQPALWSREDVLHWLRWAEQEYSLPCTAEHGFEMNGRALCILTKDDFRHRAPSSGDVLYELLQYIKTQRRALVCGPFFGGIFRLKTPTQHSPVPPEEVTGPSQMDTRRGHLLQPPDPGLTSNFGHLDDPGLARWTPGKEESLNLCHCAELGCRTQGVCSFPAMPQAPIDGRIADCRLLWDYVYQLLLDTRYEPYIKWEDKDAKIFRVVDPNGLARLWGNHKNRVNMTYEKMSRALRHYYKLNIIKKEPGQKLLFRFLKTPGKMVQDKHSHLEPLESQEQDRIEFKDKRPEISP", "method_in_brief": "as §1"}, "ETV3": {"biological_target": "T10, ETV3 (Homo sapiens, UniProt P41162-2 1-143)", "T10 sequence": "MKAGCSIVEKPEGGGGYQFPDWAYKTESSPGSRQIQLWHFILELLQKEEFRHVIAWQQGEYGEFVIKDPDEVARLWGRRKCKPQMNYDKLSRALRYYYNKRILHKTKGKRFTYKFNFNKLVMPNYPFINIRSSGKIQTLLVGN", "method_in_brief": "as §1"}, "ETV6": {"biological_target": "ETV6 (Homo sapiens, UniProt P41212 1-452)", "sequence (P41212 whole entry)": "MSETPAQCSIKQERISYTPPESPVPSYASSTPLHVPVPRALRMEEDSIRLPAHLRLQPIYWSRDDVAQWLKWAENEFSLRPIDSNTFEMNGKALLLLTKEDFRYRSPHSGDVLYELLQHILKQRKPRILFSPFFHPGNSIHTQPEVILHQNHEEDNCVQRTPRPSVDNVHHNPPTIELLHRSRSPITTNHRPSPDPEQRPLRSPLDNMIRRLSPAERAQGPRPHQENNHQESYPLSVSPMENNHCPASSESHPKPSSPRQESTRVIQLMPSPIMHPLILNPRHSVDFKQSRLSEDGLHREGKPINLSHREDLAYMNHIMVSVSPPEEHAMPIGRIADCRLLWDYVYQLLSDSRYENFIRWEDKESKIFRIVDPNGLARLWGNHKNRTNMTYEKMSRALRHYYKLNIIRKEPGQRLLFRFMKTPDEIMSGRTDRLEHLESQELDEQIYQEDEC", "method_in_brief": "as §1"}}}
{"sequence": "TCGAGC", "values": [{"measurement": "binding signal", "setting": "ERG", "result": "1.03 fold enrichment (6-mer frequency, TF over GST control)"}, {"measurement": "binding signal", "setting": "SPIB", "result": "1.1 fold enrichment (6-mer frequency, TF over GST control)"}, {"measurement": "binding signal", "setting": "ELK3", "result": "1.01 fold enrichment (6-mer frequency, TF over GST control)"}, {"measurement": "binding signal", "setting": "SPIC", "result": "1.04 fold enrichment (6-mer frequency, TF over GST control)"}, {"measurement": "binding signal", "setting": "ELF4", "result": "1.03 fold enrichment (6-mer frequency, TF over GST control)"}, {"measurement": "binding signal", "setting": "ELK4", "result": "1.11 fold enrichment (6-mer frequency, TF over GST control)"}, {"measurement": "binding signal", "setting": "ELF3", "result": "1 fold enrichment (6-mer frequency, TF over GST control)"}, {"measurement": "binding signal", "setting": "ETV1", "result": "1.08 fold enrichment (6-mer frequency, TF over GST control)"}, {"measurement": "binding signal", "setting": "ERF", "result": "1.03 fold enrichment (6-mer frequency, TF over GST control)"}, {"measurement": "binding signal", "setting": "ETV3L", "result": "1.15 fold enrichment (6-mer frequency, TF over GST control)"}, {"measurement": "binding signal", "setting": "SPDEF", "result": "1.08 fold enrichment (6-mer frequency, TF over GST control)"}, {"measurement": "binding signal", "setting": "ETV7", "result": "1.09 fold enrichment (6-mer frequency, TF over GST control)"}, {"measurement": "binding signal", "setting": "ETV3", "result": "1.03 fold enrichment (6-mer frequency, TF over GST control)"}, {"measurement": "binding signal", "setting": "ETV6", "result": "1.02 fold enrichment (6-mer frequency, TF over GST control)"}]}
